# PubChem BioAssay
# Activity calls are given as the source filed them. No rule for the calls is given here. Where a SMILES comes first, the peptide text is derived from it. The star is where a group is joined. Boc = CC(C)(C)OC(=O)*
# Target: Pantothenate synthetase (Mycobacterium tuberculosis (strain ATCC 25618 / H37Rv)) (UniProt P9WIL5)
# Assay: Recombinant Mtb pantothenate synthetase (PanC) inhibitors, coupled enzyme, confirmatory (AID 375);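 also: 0% = full reaction with vehicle and 100% = no enzyme background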
# Conditions: coupled enzyme assay; at 10 µM, hits give high values
# Sequence of Pantothenate synthetase (Mycobacterium tuberculosis (strain ATCC 25618 / H37Rv)) (P9WIL5 whole entry, looked up): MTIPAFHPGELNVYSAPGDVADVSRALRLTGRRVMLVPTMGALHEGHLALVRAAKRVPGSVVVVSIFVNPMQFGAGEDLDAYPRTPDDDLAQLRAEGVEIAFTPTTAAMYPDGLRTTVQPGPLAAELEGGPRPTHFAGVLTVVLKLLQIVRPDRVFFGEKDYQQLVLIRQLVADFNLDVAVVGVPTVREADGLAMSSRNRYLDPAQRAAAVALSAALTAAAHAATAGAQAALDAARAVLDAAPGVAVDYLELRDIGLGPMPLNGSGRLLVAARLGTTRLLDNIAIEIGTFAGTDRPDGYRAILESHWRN
row,SMILES,inhibition
1,CCN(CCCNS(=O)(=O)c1ccc2c(c1)oc(=O)n2C)c1cccc(C)c1,0% (inactive)
2,Cc1cccc(N=C2NC(=O)CS2)c1C,0% (inactive)
3,COCCNC(=O)C(c1ccc(O)cc1)N(Cc1ccco1)C(=O)CCC(=O)Nc1nccs1 (configuration not stated),1% (inactive)
4,Cc1cccc(NC(=O)CC2CCC2)c1,0% (inactive)
5,CC(C)CCNC(=O)NC(=O)COc1ccccc1C#N,4% (inactive)
6,CC1CCN(CCn2c(=S)[nH]c3ncccc3c2=O)CC1,0% (inactive)
7,CCCCCCn1c(SCCCC)nc2c1c(=O)[nH]c(=O)n2C,4% (inactive)
8,CC(C)Cc1cc(C(=O)Nc2c(F)cc(F)cc2Br)no1,0% (inactive)
9,Cc1cc(C)n2nc[n+](C)c2n1,0% (inactive)
10,CN(C1CCS(=O)(=O)C1)S(=O)C12CC3CC(CC(C3)C1)C2 (configuration not stated),3% (inactive)
11,CN1CCc2nc(SCC(=O)Nc3ccc(F)cc3)c(C#N)cc2C1,8% (inactive)
12,CCOC(=O)Cc1csc(NC(=O)c2cccc(OC)c2)n1,0% (inactive)
13,CCn1nc(C)c(NC(=O)c2cc(Br)ccc2Cl)c1C,15% (inactive)
14,Clc1ccc(SCCn2ccnc2)cc1,0% (inactive)
15,Cc1cccc(OCC(=O)N(Cc2cccs2)C2CCS(=O)(=O)C2)c1C (configuration not stated),3% (inactive)
16,O=C(CSc1nc(-c2ccco2)cc(C(F)(F)F)n1)N1CCCc2ccccc21,5% (inactive)
17,CCN1CCN(CCCNC(=O)C2c3ccccc3C(=O)N(C)C2c2ccc(OC)cc2)CC1 (configuration not stated),0% (inactive)
18,CC1Cc2ccccc2N1C(=O)C12CCC(C)(C(=O)C1)C2(C)C (configuration not stated),3% (inactive)
19,CSCCC(NC(=O)OC(C)(C)C)C(=O)NC(CC(C)C)C(N)=O (stereo not drawn) (Boc-Met-Leu-NH2; configuration not given here),0% (inactive)
20,Cc1cccc(N2CCN(C(=O)Cn3ccc4ccccc4c3=O)CC2)c1C,0% (inactive)
21,Cn1c(=O)[nH]c(=O)c2c1nc(N1CCNCC1)n2Cc1cccc2ccccc12,8% (inactive)
22,O=C(CSc1nnc(-c2ccccc2)o1)N1CCN(c2ccccc2)CC1,0% (inactive)
